A549 tox: A549 cytotoxicity, counter-screen for Nrf2 inhibitors; A549 ARE-Fluc cells, CellTiter-Fluor viability, 18-24 h; 390,000 tested, 0.16% active; Potency, µM (series often up to 46 µM), for inactives: top-dose activity change, negative = cytotoxicity, hits mostly inhibitors; further: on the % scale 0 is the no-effect control and ±100 the full control effect
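Cytotoxicity counterscreen: CellTiter-Fluor fluorescence was measured in A549 ARE_Fluc cells after 18-24 h of compound exposure in a concentration series. The subsequent BugLite luminescent read reports ARE-luciferase activity.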
Pin1 inhibitor: human Pin1 inhibition; 390,000 tested, 0.009% active; Q13526; Pin1 FP peptide displacement, HiFluor488, 10 min; Potency, µM (top dose mostly 115 µM), inactives show top-dose activity, negative = inhibition, most hits filed as inhibitors; AID 504891; active means well fitted inhibition curve with a large enough effect in the polarisation, with a control signal flat, not every such curve was filed as active; inconclusive means small, poorly fitted or top-dose-only effect, or effect the other way, or a change in a side signal; inactive means no such curve, though single readings can be large or run the other way; the % refers to the polarisation; further: on the % scale 0 is the no-effect control and ±100 the full control effect
Target sequence (Q13526 whole entry, looked up): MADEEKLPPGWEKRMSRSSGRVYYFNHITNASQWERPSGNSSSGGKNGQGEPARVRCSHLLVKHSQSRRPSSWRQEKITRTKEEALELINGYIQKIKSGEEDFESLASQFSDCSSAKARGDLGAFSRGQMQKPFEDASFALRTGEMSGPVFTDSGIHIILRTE
Nrf2 inh: blocks Nrf2 signaling | Potency, µM (doses to about 46 µM), for inactives: top-dose activity change, negative = inhibition, actives largely listed as inhibitors | AID 504444 | A549 ARE-Fluc reporter, luciferase luminescence, 18-24 h | 360,000 tested, 2.1% active; further: on the % scale 0 is the no-effect control and ±100 the full control effect; nearly all actives have a fitted effect of over 60% in size
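A549 ARE_Fluc cells, 5000/well, 5% FBS OPTI-MEM; compounds in dose-response, 18-24 h at 37 °C/5% CO2; CellTiter-Fluor viability read (Ex 405/Em 525), then BugLite luciferase luminescence = Nrf2 activity.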
Nrf2 ARE act: Nrf2 pathway activation; AREc32 ARE-luciferase reporter (MCF7-derived line), luminescence, 24 h; Potency, µM (doses to about 46.1 µM), inactives show at the top dose activation, most hits filed as activators; 410,000 tested, 0.31% active; AID 624171; further: % of control where 0% means no effect; nearly all actives have a fitted effect of over 65% in size
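AREc32_Fluc, 1000 cells/well, OPTI-MEM + 5% FBS, o/n 37 deg C 5% CO2; 23 nL cpd by pin tool, 24 hr; Steady-Glo 30 min RT, luminescence.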
The depositor's hits bear a star; u = inconclusive; x = not tested or not shown. An excerpt weighted towards active compounds, which were near 2.2% of everything screened. Unless noted, the call rests on the fitted dose curve; in most records, active means well fitted curve in the direction sought with a large enough effect; inconclusive means small, poorly fitted or top-dose-only effect, or another doubt; inactive means no such curve, though single readings can be large; an effect the other way counts as inactive or inconclusive. Potency means the concentration at half of the fitted maximal effect.

SMILES | A549 tox | Pin1 inhibitor | Nrf2 inh | Nrf2 ARE act
Cc1cc2nn(-c3ccccc3)nc2cc1NC(=O)c1cccs1 | -17% | 8% | 19% | 7.1µM*
COc1ccc(C)cc1NC(=O)NCc1ccc2c(c1)CCN2C(=O)c1ccccc1 | u | 19% | x | -1%
Cc1ccc[n+](CC(=O)c2ccc(Br)cc2)c1 | -4% | -11% | 23µM* | 1%
Cc1cc(C)n2ncc(C(=O)NCC(C)C)c2n1 | 12% | -1% | -6% | x
Cc1ccc(S(=O)(=O)N2CCOCC2)cc1C(=O)N1CCN(c2ccc(C(F)(F)F)cn2)CC1 | 0% | 2% | 26µM* | 4%
O=C(Nc1ccc(F)cc1)c1ccc(-n2cncn2)c([N+](=O)[O-])c1 | -6% | -9% | 23µM* | 3%
O=C(Nc1ccc(-c2nc3ccccc3o2)c(O)c1)c1cc(-n2cnnc2)ccc1Cl | x | u | 10µM* | 2%
COc1ccc(N(/N=C2\Sc3ccccc3C2=O)C(C)=O)cc1 | 0% | 0% | 11% | 2%
CCOc1ccc(S(=O)(=O)c2cc3cccc(OCC)c3oc2=O)cc1 | -4% | -2% | 5% | 4.5µM*
CCN(CC)S(=O)(=O)c1cc(NC(=O)CSc2nc3c(cc2C#N)C(=O)CC(C)(C)C3)ccc1C | u | 12% | 18µM* | 8%
CCN1CCN(c2ncc(C(=O)Nc3ccccc3C(=O)OC)c3ccccc23)CC1 | 18µM* | 2% | 4% | 0%
CC1CCN(S(=O)(=O)c2ccc3c(c2)N(CC(=O)NC(C)C)C(=O)CS3)CC1 | 1% | 2% | 9% | -1%
COc1cccc(C2C(C(=O)Nc3ccccc3OC)=C(C)Nc3nc4ccccc4n32)c1 (stereo not given) | -5% | 2% | -8% | 0%
CCOc1ccc(-c2nc(CSCC(=O)NCc3ccc(Cl)cc3)c(C)o2)cc1 | 7% | 1% | x | -2%
CCOC(=O)Cc1csc(NC(=O)c2csc3c2CCCC3)n1 | 0% | 0% | 18µM* | 0%
Cc1ccc(N(CC(=O)Nc2ccc(Br)cc2)S(=O)(=O)c2cccs2)cc1 | -4% | 28% | 9% | 0%
COC(=O)c1sc(-c2ccc(Cl)cc2)cc1NC(=O)COCC(=O)O | -14% | 22% | u | 3%
COc1cccc(Nc2nc(N)nc(CCl)n2)c1 | -9% | 10% | -5% | 13µM*
CCC1CC=CC2C1C(=O)N(Cc1ccccc1)C2c1ccc2ccccc2c1 (stereo not given) | -2% | 1% | u | x
Cc1cccc(/C=C/c2onc(C)c2[N+](=O)[O-])n1 | 18µM* | 3% | 15µM* | 21%
O=C(N/N=C/c1cc(Cl)cc(Cl)c1O)c1ccncc1 | -8% | u | 9.2µM* | -1%
CN1CCOc2cc(S(=O)(=O)Nc3ccc(F)cc3)ccc21 | -5% | -1% | x | 0%
CCN(Cc1ccccc1)S(=O)(=O)c1ccc(C(=O)Nc2nnc(-c3ccccc3OC)o2)cc1 | -22% | -2% | 13µM* | 0%
COC(=O)Nc1nc2c(C)cccc2s1 | -2% | -7% | 18% | u
COc1ccc(-c2ccccc2[C@H]2[C@@H]3C=CC[C@@H](C)[C@@H]3C(=O)N2Cc2ccccc2)cc1 | u | 0% | 18µM* | 3%
SMILES | A549 tox | Pin1 inhibitor | Nrf2 inh | Nrf2 ARE act
C=CCOC(=O)C1=C(C)NC(SCC)=C(C#N)C1c1ccc(Cl)cc1 (stereo not given) | u | u | 21µM* | 0%
CCOC(=O)c1ccc(N2C(=O)c3[nH]nc(-c4ccc(OCC)cc4)c3C2c2ccc(OC)cc2OC)cc1 (stereo not given) | 16% | -2% | -8% | 0%
CC1=C(C(N)=O)C(c2cccc(C)c2)n2nc(-c3cccc(C)c3)nc2N1 (stereo not given) | -1% | -5% | -22% | 1%
CCOC(=O)c1ccc(NC(=O)C(CC)Sc2nc3ccncc3[nH]2)cc1 (stereo not given) | -2% | -11% | 32% | 4%
CCC(O)CNC(=O)NC(=C(Cl)Cl)c1ccc(C)c(F)c1 (stereo not given) | -14% | 0% | 18µM* | u
CC1CCc2c(sc(NC(=O)CSc3ncn[nH]3)c2C#N)C1 (stereo not given) | -10% | -9% | 7.3µM* | -3%
Cc1cn2c(=O)cc(COC(=O)c3cccc(NC(=O)COc4ccccc4)c3)nc2s1 | 2% | u | x | 9%
COc1cccc(C(=O)Nc2ccc(NC(C)=O)cc2)c1 | -12% | -4% | 24% | 0%
CC12C=CC(=O)C=C1C(F)CC1C3CCC(O)(C(=O)CO)C3(C)CC(O)C12F (stereo not given) | -3% | 3% | 0.0052µM* | -1%
Fc1ccc(CSc2ccc3nnc(-c4cccnc4)n3n2)cc1 | -1% | 2% | 9.2µM* | 0%
O=C(Cn1nnc(-c2ccc(CN3CCOCC3)cc2)n1)Nc1nc(-c2ccccc2)cs1 | -1% | 19% | 16µM* | 2%
Nc1nonc1C(=O)NCCNc1ncccc1[N+](=O)[O-] | u | -6% | 18µM* | 2%
COc1ccc(/C=N/NC(=O)c2ccc(N(C)S(=O)(=O)c3ccccc3)cc2)cc1 | -16% | u | 26µM* | 4%
COc1ccccc1-n1cnc2cc(NCc3ccccc3O)ccc21 | -2% | -5% | 4% | 0%
COc1ccc2cc3cc(C(=O)Nc4ccc5c(c4)OCCO5)oc3nc2c1 | -25% | 4% | 18µM* | 2%
COC(=O)C1=C(C)NC(=O)/C1=C\c1cc(C)n(-c2cc(C)cc(C)c2)c1C | u | 5% | 23µM* | 2%
COc1ccc(-c2cnnc(N/N=C/c3ccc(O)cc3)n2)cc1 | -9% | 3% | 19% | 28%
O=C(CSc1nc2c([nH]c3ccccc32)c(=O)n1-c1cccc(C(F)(F)F)c1)N1CCc2ccccc21 | 6% | 29% | x | -1%
Cc1ccc(C)c(NS(=O)(=O)c2ccc3c(c2)n(C)c(=O)n3C)c1 | 7% | -4% | x | 5%
Cc1cccc(CNC(=O)Cc2csc3ccccc23)c1 | 6% | 1% | u | 3%
C=CC[n+]1c(-c2ccc(OCC)cc2)csc1NNC(=O)Nc1ccccc1 | -6% | u | 15µM* | 13%
CC(C)(C)OC(=O)N[C@@H](Cc1ccccc1)c1nnc(SCC(=O)O)o1 | -11% | -1% | -3% | -1%
Cn1cc2ccc(-c3ccc4ncnc(NCc5cccs5)c4c3)cc2n1 | -4% | u | u | x
O=C(CSc1nc2cc(Cl)ccc2s1)Nc1cccc(S(=O)(=O)N2CCOCC2)c1 | -5% | 48% | 23µM* | 0%
O=C(c1ccncc1)N1CCCC(N2CCN(c3cccc(C(F)(F)F)c3)CC2)C1 (stereo not given) | 4% | -4% | u | 0%
CC1CCC(C(C)C)C(OC(=O)Cn2c(-c3ccc(Br)cc3)[n+](C)c3ccccc32)C1 (stereo not given) | u | -5% | 21µM* | -3%
O=S(=O)(c1ccccc1)N1CCN(c2nc(-c3ccc(F)cc3)nc3cc(Cl)ccc23)CC1 | 8% | 3% | -11% | x
C=CC(=O)Nc1cccc(Oc2ccnc(Nc3ccc(N4CCN(C)CC4)cc3)n2)c1 | 1.6µM* | 10% | u | 17%
C=Cc1ccc(Cn2c(C(=O)O)c(CNCc3cccs3)c3ccc(C)cc32)cc1 | 15µM* | 20% | -27% | 0%
NC1=C(Cl)C(=O)c2ccccc2C1=O | u | -7% | 16µM* | -3%

Screening results (PubChem BioAssay)
